Screening results (PubChem BioAssay)
Hits are enriched below; roughly 3.6% of the tested compounds scored in any of these assays.
mHTT-CaM PPI inh = mHTT-calmodulin interaction abrogation; AlphaScreen His-mHTT/GST-CaM binding, luminescence; inhibition, % at 15 µM; actives 3.6% (n = 190,000); AID 1671202;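 note: 0% = both proteins with DMSO and 100% = one protein alone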
Pf apPOL inh = Pf-apPOL DNA polymerase inhibition; Recombinant Pf-apPOL, molecular beacon fluorescence, 1.5 h; inhibition, % at 10 µM; actives 0.25% (n = 210,000); AID 1794808
Numbers without * were called inactive; i = inactive; nt = no result given. Cut-off read from the data, not from the text of the source: active = inhibition above about 50%; inactive = the rest.

SMILES	mHTT-CaM PPI inh	Pf apPOL inh
CCC(=O)Nc1c(-c2ccc(F)c(F)c2)n[nH]c1CC	7	-2
COc1ccc(Cl)cc1C(=O)Nc1c2c(nn1-c1ccc(C)cc1)CSC2	5	-5
Cc1[nH]n(-c2ccccc2)c(=O)c1C=Nc1c(C)[nH]n(-c2ccccc2)c1=O	8	-2
Cn1cccc1CN1CCc2nc(N3CCCCC3)nc(Oc3ccccc3)c2C1	71*	2
CC1CCCCN1S(=O)(=O)c1ccc(C(=O)Nc2nc(-c3ccccn3)cs2)cc1 (stereo unspecified)	100*	-9
CCN1CCN(C2CC(=O)N(c3ccc(F)cc3)C2=O)CC1 (stereo unspecified)	-7	-6
Cc1c(C(=O)NCc2ccccn2)oc2ccc(S(=O)(=O)N3CCOCC3)cc12	3	2
CCCN(CC1CC1)c1cc2c(c3c1ccn3C)C1CCC2O1 (stereo unspecified)	40	-4
COc1ccc(OC)c(C=C2SC(=S)N(C(C)C(=O)O)C2=O)c1 (stereo unspecified)	15	-13
N#CC1=C(N)N(c2ccc(F)cc2)C2=C(C(=O)CCC2)C1c1ccc(Br)s1 (stereo unspecified)	86*	1
CSc1ccc(C(Nc2ccccn2)c2ccc3ccc(C)nc3c2O)cc1 (stereo unspecified)	78*	-9
COc1cc(CN2CCCC2c2cc(C(C)C)no2)cc(OC)c1 (stereo unspecified)	-9	-1
Nc1c(C(=O)Nc2ccc(Oc3ccccc3)cc2)nnn1Cc1ccccc1	11	-4
O=c1[nH]c(=O)n(CCC2=CCCCC2)c(O)c1C=NCCc1ccc(F)cc1	0	4
Cc1ccc2c(CN3CCC(C)CC3)cc(=O)oc2c1	-17	-8
CC1(C)C(C(=O)ON2C(=O)CCC2=O)C1(C)C	-9	8
CCC(=O)N1CCN(c2ccc(NC(=O)c3ccc(C)cc3)cn2)CC1	0	-2
O=C1N=C(N2CCCC2)S/C1=C/C=C/c1ccccc1	76*	-2
O=C(NCc1ccc(F)cc1Cl)C1CCN(c2nnc(-c3ccccc3)o2)CC1	8	-4
Cc1ccsc1CCNS(=O)(=O)c1ccc2[nH]c3c(c2c1)CCCCC3	96*	-2
COCc1noc(C2CCCCN2CCOc2ccc(F)cc2)n1 (stereo unspecified)	-5	-8
Cc1nc(Nc2ccc3c(c2)OCCO3)nc(Nc2ccc3c(c2)OCCO3)c1[N+](=O)[O-]	24	nt
CCN1c2ccccc2NC2N=C(OC)C(c3ccccc3)C21 (stereo unspecified)	41	-2
Cc1cc(C)cc(NC(=O)Cc2nc(-c3ccccc3)n[nH]2)c1	-6	-2
Cc1ccc(C2=C(c3ccccc3)C(=O)C(c3ccccc3)=C2c2ccc(Cl)cc2)cc1	nt	-4
SMILES	mHTT-CaM PPI inh	Pf apPOL inh
N#Cc1cccc(-c2cn3c(n2)N(C(=O)COc2ccccc2)CCC3)c1	55*	-1
O=C(Cn1[nH]c2c(cnc3ccc(F)cc32)c1=O)Nc1ccc(F)cc1	4	-1
Nc1nc[nH]c(=O)c1[N+](=O)[O-]	-6	-3
CCn1ccc2oc(C)c(C(=O)N3CCC(C)CC3)c2c1=O	-10	0
CCSc1ccsc1C1C(C#N)=C(N)N(c2ccc([N+](=O)[O-])cc2)C2=C1C(=O)CCC2 (stereo unspecified)	51*	5
CCn1cc(CN2CCC(C(=O)NCc3cccc(Cl)c3)CC2)c2cc(OC)ccc21	90*	1
COc1ccc(CN(CCC(c2ccc3c(c2)OCO3)c2ccccc2OC)C(C)=O)cc1 (stereo unspecified)	53*	2
Cc1ccccc1Cc1c(C)nc2c(C(=O)NC3CCCC3)cnn2c1C	-1	-9
Cc1cc(N2CCCCC2)c(F)cc1[N+](=O)[O-]	0	1
Cc1ccccc1Cc1c(C)nc2nc(SCC(=O)N3CCOCC3)nn2c1C	14	-4
O=C(Nc1ccccc1F)C1CC(=O)N(Cc2cccc(Br)c2)C1 (stereo unspecified)	-3	1
O=C(Nc1cccc(NC(=O)c2cc(F)c(F)cc2Cl)c1)c1cccs1	-2	-4
COc1ccc2cc3cc(C(=O)NCCc4cccc(C)c4)oc3nc2c1	-1	1
Fc1ccc(C2CC(c3ccccc3F)n3nnnc3N2)cc1 (stereo unspecified)	-3	-4
CCC(=O)NC(c1ccc(OC)c(OC)c1)c1cc(Cl)c2cccnc2c1O (stereo unspecified)	100*	-6
COc1ccc(OC)c(C2N(c3ccc(Cl)cc3)C(=O)C3CCCN32)c1 (stereo unspecified)	73*	-1
Cc1ccc(N2NC(=O)/C(=C\c3ccccc3OCC#N)C2=O)cc1Cl	78*	2
CCCc1sc(NC(=O)c2cc(OC)c(OC)c(OC)c2)nc1-c1ccc(OC)c(OC)c1	55*	-1
CCc1ccc(CNC(=O)C2CCN(c3cncnc3N3CCN(C)CC3)CC2)cc1	21	-1
CCOc1cc(/C=C2\C(=O)ON=C2C)cc(Cl)c1OCc1cccc(F)c1	87*	-2
CCOc1ccc(CC(=O)Nc2ccc(C)cc2)cc1OCC	5	1
COc1ccc(Cl)cc1NC(=O)N1CC2CCCN2c2ccccc21 (stereo unspecified)	74*	-3
CCCn1cc2c3c(cccc31)CN(C(=O)c1ccc(F)cc1)CC2	94*	0
O=C(Cn1cnc([N+](=O)[O-])n1)Nc1ccc(Cl)c(Cl)c1	-2	10
O=C(NC1CCCCC1)c1ccc(S(=O)(=O)N2CCCC2)cc1	1	-4
SMILES	mHTT-CaM PPI inh	Pf apPOL inh
COc1ccc(C=C2Oc3c(ccc4c3CN(CCN3CCOCC3)CO4)C2=O)cc1OC	62*	-30
Cc1cc(OCC(=O)N2N=C(c3ccccc3)CC2(O)C(F)(F)F)ccc1Cl (stereo unspecified)	100*	-12
CN(Cc1ccccc1)S(=O)(=O)c1ccc(F)c(C(=O)Nc2cccc(F)c2)c1	3	1
COc1ccc(CNC(=O)c2ccc3c(c2)OCO3)c(OC)c1	-8	-9
O=C1Nc2ccccc2C(O)(C(=O)NCCc2ccccc2)N1c1ccc(Cl)cc1 (stereo unspecified)	5	-9
COc1ccc(N2C(=O)CSC2c2cccc(Br)c2)cc1 (stereo unspecified)	3	-3
Cc1nnsc1C(=O)N1CCN(Cc2nc3ccccc3[nH]2)CC1	-15	-6
Cc1c(Cl)cccc1NC(=O)Cn1ccc2c(=O)[nH]ccc21	15	14
Cc1cccc(N2CCN(C(=O)c3ccc4c(c3)NC(=O)c3ccccc3S4)CC2C)c1 (stereo unspecified)	100*	-10
CCCC(=O)N1CCN(c2nc(C(C)C)c3c(c2C#N)CC(C)(C)OC3)CC1	0	89*
Cc1ccc(NC(=O)CN2N=NC3C(=O)N(c4ccc(F)cc4F)C(=O)C32)cc1 (stereo unspecified)	7	17
Cc1cccc(Nc2nccc(C3CCCN(C(=O)c4ccc(C#N)cc4)C3)n2)c1 (stereo unspecified)	14	-5
Cc1ccc2nc(NC(=O)CSc3ccc4nnc(-c5ccccn5)n4n3)sc2c1	80*	5
COc1ccc(N2C(=O)CCS2(=O)=O)cc1S(=O)(=O)N1CCOCC1	-2	0
Cc1cccc(C)c1NC(=O)CN1C(=O)c2ccc([N+](=O)[O-])cc2C1=O	0	0
O=C(Nc1cccc(Cl)c1)c1ccc(F)c(S(=O)(=O)NC2CCCC2)c1	-1	0
O=c1nc(SCc2cccc([N+](=O)[O-])c2)c2c(n1CCO)CCCC2	1	-8
Cc1ccc(N2C(=O)C3C4C=CC(C)(O4)C3C2=O)cc1[N+](=O)[O-] (stereo unspecified)	0	-3
C=CSc1sc(Cl)c(N2CCCC2)c1[N+](=O)[O-]	75*	6
CCOC(=O)c1oc2ccccc2c1NC(=O)C12CC3CC(CC(C3)C1)C2	-5	0
Cc1nc(C(C)C)nc2c1CCC(=O)N2CCN1CCCC1	23	-7
